From PubChem BioAssay (NCI)
This is part of a sample that, as a whole, favours compounds with a hit. Of some 79,000 tested, about 15% had one in any assay. Cut-off read from the data, not from the text of the source: active = growth inhibition above about 70%; inactive = the rest.

Key:
[1] = NCI Yeast Anticancer Drug Screen. Data for the rad50 strain (AID 155);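 note: 0% = growth of vehicle-only cultures of the same strain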; conditions: S. cerevisiae rad50 strain growth inhibition; at 50.0 µM; hits give high values
In short: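 DNA repair mutant yeast, compound exposure, growth read-out; inhibition is taken relative to vehicle.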

[2] = NCI Yeast Anticancer Drug Screen. Data for the mec2-1 strain (AID 157); conditions: S. cerevisiae mec2-1 strain, at 50.0 µM, hits give high values
In short: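 Mutant yeast (mec2-1) grown with compound; growth inhibition relative to vehicle control reported.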

[3] = NCI Yeast Anticancer Drug Screen. Data for the sgs1 mgt1 strain (AID 161);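 note: 0% = growth of cultures given vehicle only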; conditions: S. cerevisiae sgs1 mgt1 strain, at 50.0 µM, hits give high values
In short: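 Percent growth inhibition was derived by comparing compound-exposed mutant yeast with vehicle-exposed cultures. The strain carries alterations in DNA damage repair.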

[4] = NCI Yeast Anticancer Drug Screen. Data for the cln2 rad14 strain (AID 165);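 note: 0% = growth equal to vehicle treated cultures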; conditions: S. cerevisiae cln2 rad14 strain, at 50.0 µM, hits give high values
In short: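 Readout is yeast growth inhibition versus vehicle-treated controls, using a strain with cln2 and rad14 alterations exposed to compound.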

[5] = NCI Yeast Anticancer Drug Screen. Data for the bub3 strain (AID 167); conditions: S. cerevisiae bub3 mutant strain, at 50.0 µM, hits give high values
In short: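 In this screen, a yeast mutant lacking normal mitotic checkpoint function is challenged with compound. Relative growth versus vehicle gives the inhibition value.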

[6] = NCI Yeast Anticancer Drug Screen. Data for the mlh1 rad18 strain (AID 175); conditions: S. cerevisiae mlh1 rad18 strain growth inhibition; at 50.0 µM; hits give high values
In short: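 Genetically defined yeast (DNA repair-deficient) exposed to compounds; growth inhibition determined relative to vehicle.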

Measured: growth inhibition

c1ccc([As](c2ccccc2)c2ccccc2)cc1
inactive: [1] 0.75% | [2] -0.95% | [3] -7.9% | [4] -3.3% | [5] -3.95% | [6] 5.05%

CN(N=O)C(=O)ON1C(=O)CCC1=O
inactive: [1] 9.65% | [2] 7.55% | [3] 11.3% | [4] 12.4% | [5] 18.8% | [6] 8.75%

O=[As](O)(O)Cc1ccccc1
inactive: [1] 3.75% | [2] 2.45% | [3] -9.6% | [5] -2.55% | [6] -22.8%

COc1c(O)cc2c(c1OC)-c1ccc(SC)c(=O)cc1C(NC(C)=O)CC2 (stereo not given)
inactive: [1] 10.4% | [2] -9.4% | [3] 4.95% | [5] 1.95% | [6] 23.9%

C(=C\C1CC2CCCN2O1)/c1ccccc1 (stereo not given)
inactive: [1] 39.9% | [2] -20.5% | [3] 15.2% | [4] -23.4% | [5] 2.45% | [6] 11.2%

COC1C(O)CC(OC2CC(Oc3cc4cc5c(c(O)c4c(O)c3C)C(=O)[C@@H](OC3CC(OC4CC(OC6CC(C)(O)C(OC(C)=O)C(C)O6)C(O)C(C)O4)C(O)C(C)O3)[C@H]([C@H](OC)C(=O)[C@@H](O)[C@@H](C)O)C5)OC(C)C2OC(C)=O)OC1C (stereo not given in full)
inactive: [1] 12.7% | [2] 24.9% | [3] 8.15% | [4] 60.2% | [5] 7.1% | [6] 29.2%

COc1ccc2nc3ccccc3c(NCCCN(C)CCCl)c2c1
inactive: [1] 67.8% | [2] 56.5% | [3] 57.8% | [4] 50.5% | [5] -0.5% | [6] 66.2%

N#CC(C#N)=Cc1cccc(F)c1
inactive: [1] 37% | [2] 25.2% | [3] 19.4% | [4] 15.6% | [5] 20.2% | [6] 31.9%

Cc1cc[n+](C)c(Cc2ccccc2)c1C
inactive: [1] -26.7% | [2] -11.1% | [3] -8.9% | [4] -26.1% | [5] -22% | [6] -28.9%

O=[N+]([O-])c1cc(S(=O)(=O)F)cc(Cl)c1O
inactive: [1] -10.2% | [2] 1.6% | [3] 2.25% | [5] -2.75%

CC(=O)O[C@H]1C(=O)[C@@]2(C)[C@H]([C@H](OC(=O)c3ccccc3)[C@@]3(O)C[C@H](O)C(C)=C1C3(C)C)[C@]1(OC(C)=O)CO[C@@H]1C[C@@H]2O
inactive: [1] 8.05% | [2] -10.9% | [3] 6% | [4] 8.35% | [5] 12.5% | [6] -0.15%

CCOP(=O)(OCC)/C(C#N)=C/C=C/c1ccco1
inactive: [1] 2.65% | [2] -21.3% | [3] -30.7% | [4] 4.2% | [5] -40.1% | [6] 1.8%

O=C/C=C/c1ccccc1.[Fe+2].[c-]1[c-][c-][cH-][c-]1.[c-]1[c-][c-][cH-][c-]1
inactive: [1] 4.65% | [2] -48.2% | [3] 1.65% | [5] 11.4%

CN(C)CCCNc1c2c(nc3ccc(Cl)cc13)CCCC2
inactive: [1] -1.2% | [2] -20.4% | [3] -31.8% | [4] 6.6% | [5] 9.15% | [6] -7.3%

N#CCCSCCC#N
inactive: [1] 25.4% | [2] 6.55% | [3] 14.1% | [4] 3.7% | [5] 6.8% | [6] 4.6%

CC(=O)C1=C(O)C2C3c4c[nH]c5cccc(c45)CC3C(C)(C)N2C1=O (stereo not given)
inactive: [1] 22.6% | [2] -11% | [3] 23.9% | [4] -12.8% | [5] 15% | [6] 21.8%

Nc1ccc(S(=O)(=O)F)cc1
inactive: [1] -22% | [2] -54% | [3] -34.6% | [5] -35.3% | [6] -22.2%

CCOP(=O)(OCC)/C(C#N)=C/c1nccn1C
inactive: [1] -15.2% | [2] 0.15% | [3] -13.7% | [5] 24.1% | [6] -34.4%

COc1cc2c(c(OC)c1OC)-c1ccc(SC)c(=O)cc1[C@@H](NC(C)=O)CC2
inactive: [1] -12.4% | [2] -16.9% | [3] -19.1% | [5] -27.4% | [6] -7.3%

CC[O-].CC[O-].O=C([CH-]C(=O)c1ccccc1)c1ccccc1.O=C([CH-]C(=O)c1ccccc1)c1ccccc1.[Ti+4]
inactive: [1] 34.3% | [2] 30.9% | [3] 29.1% | [5] 52.7% | [6] 26.1%

CN=NNc1nc[nH]c1C(N)=O
inactive: [1] 23.9% | [2] 32.2% | [3] 25.2% | [5] 3.85% | [6] 40.5%
